Reference: PubChem BioAssay AID2751 (The Scripps Research Institute Molecular Screening Center, 2010)
The whole screen tested about 320,000 compounds, of which about 2,200 (0.69%) were called active. No stated cut-off is given here; in the data, active means inhibition above about 43%; inactive means the rest. The sample as a whole holds a higher share of actives than the screen did.

Target: Prolyl endopeptidase-like (Homo sapiens) (UniProt Q4J6C6)
Experiment: PREPL enzyme inhibitors, primary screen, biochemical, fluorescence polarization (AID 2751);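 further: 0% = enzyme with DMSO and 100% = wells lacking enzyme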
Settings: recombinant PREPL, fluorescence polarization activity-based probe; at 5.96 µM; active compounds read high

Prolyl endopeptidase-like (Homo sapiens), sequence (Q4J6C6 whole entry, looked up): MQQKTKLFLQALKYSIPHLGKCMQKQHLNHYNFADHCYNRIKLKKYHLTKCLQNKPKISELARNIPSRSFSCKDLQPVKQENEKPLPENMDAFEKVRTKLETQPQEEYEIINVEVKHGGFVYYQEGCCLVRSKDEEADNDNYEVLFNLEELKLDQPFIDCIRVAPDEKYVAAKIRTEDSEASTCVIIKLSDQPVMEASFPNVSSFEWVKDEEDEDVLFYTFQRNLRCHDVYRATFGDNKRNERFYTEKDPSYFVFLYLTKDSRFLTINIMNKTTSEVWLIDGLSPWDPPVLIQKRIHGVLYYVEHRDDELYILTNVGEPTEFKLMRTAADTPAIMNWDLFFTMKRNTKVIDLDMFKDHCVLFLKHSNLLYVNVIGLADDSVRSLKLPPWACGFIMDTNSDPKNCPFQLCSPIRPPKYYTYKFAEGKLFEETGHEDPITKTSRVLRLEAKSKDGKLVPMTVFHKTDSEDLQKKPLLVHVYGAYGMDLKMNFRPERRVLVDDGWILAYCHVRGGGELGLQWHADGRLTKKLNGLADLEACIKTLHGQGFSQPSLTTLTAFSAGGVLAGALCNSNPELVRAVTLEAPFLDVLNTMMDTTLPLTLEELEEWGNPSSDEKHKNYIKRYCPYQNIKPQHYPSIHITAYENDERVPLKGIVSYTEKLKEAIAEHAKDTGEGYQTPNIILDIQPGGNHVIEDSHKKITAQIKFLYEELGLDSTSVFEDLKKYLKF

| SMILES | inhibition |
| --- | --- |
| CCCn1c(SCC(=O)Nc2ccc(C)c(S(=O)(=O)N3CCOCC3)c2)n[nH]c1=O | 3.91% (inactive) |
| Cc1ccc(C(C)NC(=O)Cn2nc(C)c([N+](=O)[O-])c2C)cc1 (stereo unspecified) | 11.6% (inactive) |
| COC(=O)C1CCN(C(=O)c2cc(=O)[nH]c3ccccc23)CC1 | -5.95% (inactive) |
| COc1cccc(NC(=O)c2nn(C34CC5CC(CC(C5)C3)C4)cc2[N+](=O)[O-])c1 | 1.65% (inactive) |
| Cc1cc(C(=O)NCCc2ccc(Cl)cc2)c(C)o1 | 6.11% (inactive) |
| C#CCOCCOCCOCCNc1nc(N2CCN(C(=O)CCCCCCCCCCNC(=O)[C@H]([C@@H](C)CC)n3cc(CCCCN=C(N)N)nn3)CC2)nc(N2CCN(C(=O)CCCCCCCCCCNC(=O)[C@H](CO)n3cc(CCCSC)nn3)CC2)n1 | 29.9% (inactive) |
| CN(CCc1ccccn1)C1CCCN(S(=O)(=O)c2ccccc2Cl)C1 (stereo unspecified) | -0.19% (inactive) |
| COc1ccc2cc1Oc1ccc(cc1)C[C@H]1c3cc(c(OC)cc3CCN1C)Oc1c(O)c(OC)cc3c1[C@H](C2)N(C)CC3 | 59% (active) |
| CC(Oc1ccc(F)cc1)C(=O)Nc1ccccc1C(=O)NC1CC1 (stereo unspecified) | -10.5% (inactive) |
| COc1ccc(/C=C(\NC(=O)c2ccc(OCC(C)C)cc2)C(=O)OCc2ccco2)cc1 | -0.54% (inactive) |
| CN(CC(=O)Nc1ccc(Cl)c(C(F)(F)F)c1)C(=O)CCC(=O)c1ccccc1 | 1.31% (inactive) |
| CC(CC(=O)N1CCN(c2ccccc2)CC1)c1ccccc1 (stereo unspecified) | -0.94% (inactive) |
| O=C(CN1C(=O)NC2(CCCCC2)C1=O)NCCc1c[nH]c2ccccc12 | 6.75% (inactive) |
| COCCN(CCOC)c1nc(N)c2c(N)nc3c(c2c1C#N)CC(=O)N3Cc1ccc(Cl)cc1 | 47.7% (active) |
| Cc1cccnc1NC(=O)c1cccc(S(=O)(=O)N2CCN(c3ccc(F)cc3)CC2)c1 | -7.81% (inactive) |
| Cc1cc(OC(C)C(=O)NC2CC(C)(C)NC(C)(C)C2)c2c(C)cc(=O)oc2c1 (stereo unspecified) | 2.31% (inactive) |
| O=C(Nc1ccc2c(c1)OCCO2)C1CCCC1 | 0.16% (inactive) |
| CC(C)N(Cc1ccccc1)C(=O)COC(=O)c1cnccn1 | -8.35% (inactive) |
| CC(CNc1ccc([N+](=O)[O-])cc1)NC(=O)c1ccccc1Br (stereo unspecified) | 4.76% (inactive) |
| COc1ccc(CC(=O)N[C@@H](CCSC)c2nc3ccccc3[nH]2)cc1 | 5.96% (inactive) |
| COc1ccccc1CNC(=O)CSc1nc(=O)n(Cc2ccncc2)c2c1CCC2 | 2.55% (inactive) |
| NC(=O)COc1ccc(/C=N/NC(=O)C2CCCN2S(=O)(=O)c2ccc(Cl)cc2)cc1 (stereo unspecified) | 11% (inactive) |
| CCOc1ccc(N2C(=O)/C(=C/c3ccc(C)o3)N(C)C2=S)cc1 | 6.35% (inactive) |
| O=C1N[C@H](Cc2c[nH]c3ccccc23)COC(=O)[C@H](Cc2ccc(F)cc2)C/C=C\C[C@H]1CC(=O)N(CCO)Cc1ccccc1 | 45.9% (active) |

| SMILES | inhibition |
| --- | --- |
| CC(C)Oc1ccc(Oc2ccc(C(F)(F)F)cn2)cc1 | 14.7% (inactive) |
| Cc1ccc(C)c(OCC(=O)N2CCN(C(=O)c3ccco3)CC2)c1 | 1.04% (inactive) |
| NC(=O)CSc1c[nH]c2ccccc12 | 7.6% (inactive) |
| O=C(OCC(=O)N1CCN(c2ccccc2)CC1)c1ccc([N+](=O)[O-])s1 | 54.8% (active) |
| CCCCN(C(=O)c1ccc(C)o1)c1c(N)n(CCCC)c(=O)[nH]c1=O | -0.55% (inactive) |
| CCN(Cc1ccccc1)C(=O)CN1C(=S)NC(C)(C)CC1C (stereo unspecified) | -2.69% (inactive) |
| Oc1ccc2ccccc2c1N=Nc1nccs1 | 50.7% (active) |
| Cc1nc([N+](=O)[O-])nn1C12CC3CC(CC(Br)(C3)C1)C2 | 45.5% (active) |
| COc1ccc(/C(O)=C2/C(=O)C(=O)N(CC3CCCO3)C2c2ccc(OC)c(OC)c2)cc1 (stereo unspecified) | 1.2% (inactive) |
| Cc1ccccc1NC(=O)C1CCCN(C(=O)NCc2ccccc2)C1 (stereo unspecified) | 10.1% (inactive) |
| CS(=O)(=O)N(CC(=O)N1CCOCC1)c1cccc(Cl)c1Cl | 1.45% (inactive) |
| CCOc1ccc2nc(N3CCCN(C(=O)Nc4ccccc4C)CC3)c(C#N)cc2c1 | 43.6% (active) |
| CCc1cc(=O)oc2cc(C)cc(OCC(=O)N3CCC[C@@H]3C(=O)O)c12 | -4.62% (inactive) |
| Cc1ccccc1OCC(=O)Nc1ccc2c(c1)ncn2C | 8.18% (inactive) |
| Cc1ccc(C)c(NC(=O)C2Cc3ccccc3CN2C(=O)OCc2ccccc2)c1 (stereo unspecified) | -31.7% (inactive) |
| CCN(CC)CC(=O)Nc1sc2c(c1C(=O)c1ccccc1C)CCC2 | 5.23% (inactive) |
| COc1ccc2cc(C(=O)C3CCCN(C(=O)c4sc(C)nc4C)C3)ccc2c1 (stereo unspecified) | 47.9% (active) |
| O=C(c1cc(C(=O)N2CCN(c3ccc(F)cc3)CC2)cc([N+](=O)[O-])c1)N1CCN(c2ccc(F)cc2)CC1 | 43.4% (active) |
| O=C(c1cccc(F)c1)N1CCN(c2ccc([N+](=O)[O-])c(N3CCCCC3)c2)CC1 | 16.6% (inactive) |
| CCN1C(=O)/C(=C\N2CCN(c3cccc(Cl)c3)CC2)SC1=S | 23.1% (inactive) |
| O=C(c1ccccc1Oc1ccccc1)N1CCN(c2ccc(F)cc2)CC1 | -29.3% (inactive) |
| C#CCOCCOCCOCCNc1nc(N2CCN(C(=O)CCCCCCCCCCNC(=O)Cn3cc(CCCCCN)nn3)CC2)nc(N2CCN(C(=O)CCCCCCCCCCNC(=O)[C@H](CO)n3cc(CCCSC)nn3)CC2)n1 | 75.8% (active) |
| O=C1c2ccccc2C(=O)c2c1cccc2N1CCN(C/C=C/c2ccccc2)CC1 | 87.2% (active) |
| O=C(OCC(=O)N1CCc2ccccc21)c1ccc([N+](=O)[O-])cc1 | 18% (inactive) |

| SMILES | inhibition |
| --- | --- |
| Cn1cnc(S(=O)(=O)Nc2ccc3c(c2)OCCO3)c1 | -9.35% (inactive) |
| CC(C)CCNc1nc(N2CCCC2)c2c(c1C#N)CCN(C)C2 | 55.6% (active) |
| O=C1c2cccc3cccc(c23)C(=O)N1CCCCCc1n[nH]c(=S)o1 | 1.95% (inactive) |
| O=C(N/N=C/c1cccnc1)c1cc2ccccc2cc1O | 63.4% (active) |
| CCC(CO)Oc1cc(NC(=O)c2cccc3ccccc23)c2ncn(C(C)C)c2c1 (stereo unspecified) | 18.7% (inactive) |
| Cc1ccc(Nc2ccccc2N)cc1 | 47.5% (active) |
| C=CCNC(=O)c1sc(SC)cc1-c1ccc(Cl)cc1 | 1.62% (inactive) |
| NS(=O)(=O)c1ccc(CNC(=O)c2ccc(Cl)cc2[N+](=O)[O-])cc1 | 13.1% (inactive) |
| CC(NC(=O)COC(=O)Cn1cc(C(F)(F)F)ccc1=O)c1ccccc1 (stereo unspecified) | 4.36% (inactive) |
| COC(CNC(=O)Cn1ncc2ccsc2c1=O)OC | 6.98% (inactive) |
| CC1CCN(C2=NC(=O)/C(=C/c3ccc(O)cc3)S2)CC1 | 12.1% (inactive) |
| CCOC(=O)c1ccc(N/C(=N/S(=O)(=O)c2ccccc2)c2ccccc2)cc1 | -3.53% (inactive) |
| CCC(=O)Nc1ccc(C(=O)N2CCN(C(=O)c3ccco3)CC2)cc1 | -4% (inactive) |
| CC1CCN(C(=O)c2ccc3c(c2)NC(=O)CN3)CC1 | 57.5% (active) |
| O=C(C1Cc2ccccc2CN1C(=O)c1ccco1)N1CCN(c2ccccc2)CC1 (stereo unspecified) | 12.9% (inactive) |
| COc1cccc2c1OCC(C(=O)NCc1ccc(Cl)cc1Cl)=C2 | -4.06% (inactive) |
| CCCc1cc(=O)[nH]c2nnc(SCC(=O)Nc3nnc(SCC)s3)n12 | 0.4% (inactive) |
| O=C(c1ccco1)N1CCN(C(=O)C2CCCN(S(=O)(=O)c3cccc4nsnc34)C2)CC1 (stereo unspecified) | -5.71% (inactive) |
| COc1cc(C)cc(CN2CCC(Cc3ccccc3)CC2)c1O | -5.3% (inactive) |
| Cc1ccsc1/C=C1\SC(N2CCOCC2)=NC1=O | 5.64% (inactive) |
| O=C(Nc1cccc(S(=O)(=O)N2CCOCC2)c1)C12CC3CC(CC(C3)C1)C2 | 12.3% (inactive) |
| CC(C)(C)Nc1nc(-c2ccccn2)nc2ccccc12 | 47.1% (active) |
| C=C(C)CNC(=S)N/N=C/c1ccccc1OCC(=O)O | -3.72% (inactive) |
| O=C(Nc1ccc(F)cc1)N1CCN(c2ccc(F)cc2)CC1 | 15.1% (inactive) |

| SMILES | inhibition |
| --- | --- |
| CN1CCN(c2ccc(NC(=O)COc3ccc(Cl)cc3Cl)cc2)CC1 | 54.8% (active) |
| CC(=O)Nc1ccc(NC(=O)C(C)OC(=O)C2CC(=O)N(CCc3ccccc3)C2)cc1 (stereo unspecified) | 12.3% (inactive) |
| CCOC(=O)c1cc(C#N)c(N2CCCCC2)nc1-c1ccccc1 | -11.5% (inactive) |
| COc1ccc(C2NC(=O)C(=O)/C2=C(\O)c2ccc(Cl)cc2)cc1OC (stereo unspecified) | 2.96% (inactive) |
| CCC(=O)N1CCN(c2ccccc2NC(=O)COc2cccc(C)c2C)CC1 | 12.6% (inactive) |
| COc1cccc2cc(C(N)=O)/c(=N\NC(=O)c3ccccc3)oc12 | -0.47% (inactive) |
| O=C(NNc1c2ccccc2nc2ccccc12)c1cc2ccccc2cc1O | 68.7% (active) |
| CCNc1c(NS(=O)(=O)c2ccc(C3CCCCC3)cc2)c(=O)oc2ccccc12 | 10.3% (inactive) |
| CC(=O)c1cc(NC(=O)c2ccccc2)c(=O)oc1/C=C/N(C)C | 0.73% (inactive) |
| CCc1nc(NCCO)c(C#N)c2c1CCCC2 | 7.84% (inactive) |
| COc1ccc(C(=O)C2CCCN(C(=O)c3cnsn3)C2)c(C)c1 (stereo unspecified) | 13.4% (inactive) |
| COc1ccc(OC)c(CN2CCN(C(=O)CNC(=O)c3cc(C)cc(C)c3)CC2)c1 | 5.26% (inactive) |
| O=C(CN1CCN(c2ccc(F)cc2)CC1)Nc1ccccc1 | 9.77% (inactive) |
| O=C(c1ccc(F)cc1)N1CCC(C(=O)N2CCN(S(=O)(=O)c3ccccc3Br)CC2)CC1 | 5.69% (inactive) |
| CCC(=C/c1sc2ccc3ccccc3c2[n+]1C)/C=C1\Sc2ccc3ccccc3c2N1C | 90.7% (active) |
| CCn1c(=S)sc2c(=O)n(CC(=O)Nc3ccc(OC)cc3)c(C)nc21 | 7.88% (inactive) |
| COc1ccc2nc(N3CCCC(O)C3)c(C#N)cc2c1 (stereo unspecified) | 19.4% (inactive) |
| Oc1ccccc1-c1cc(-c2ccc(Cl)cc2)n[nH]1 | -35.8% (inactive) |
| O=C(NN=Cc1ccc(N2CCOCC2)cc1)c1cc2ccccc2cc1O | 19.7% (inactive) |
| N=c1n(Cc2ccc(Cl)cc2)c2ccccc2n1CC(O)c1ccco1 (stereo unspecified) | 16.6% (inactive) |
| O=S(=O)(O)Oc1c[nH]c2ccccc12 | 44.5% (active) |
| O=C1N[C@@H](c2ccccc2)COC(=O)[C@H](Cc2ccc(F)cc2)C/C=C\C[C@@H]1CC(=O)N(CCO)Cc1ccccc1 | 36% (inactive) |
| CCNC(=O)N(CC)C[C@H]1N[C@@](CC)(C(=O)OC)[C@H]2C(=O)N(Cc3ccccc3)C(=O)[C@@H]12 | 2.12% (inactive) |
| O=C(CN(C(=O)c1csnn1)c1ccc(Br)cc1)NC1CCCC1 | 5.56% (inactive) |
